Our source for the growth inhibition values is PubChem BioAssay (NCI).

Assay [1] can be described thus: NCI Yeast Anticancer Drug Screen. Data for the rad50 strain (AID 155).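 Further: 0% = growth of vehicle-only cultures of the same strain.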 The following applies: S. cerevisiae rad50 strain growth inhibition, hits give high values. The procedure, abridged:
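Genetically altered yeast (DNA repair pathway); compound treatment; growth inhibition vs vehicle ctrl.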

Assay [2] is described as follows: NCI Yeast Anticancer Drug Screen. Data for the mec2-1 strain (AID 157). The note with it: S. cerevisiae mec2-1 strain, hits give high values. In short, it runs like this: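 Compounds were applied to mec2-1 yeast cells. Their growth was then compared with that of vehicle-treated cultures to give growth inhibition.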
Assay [3] in a line: NCI Yeast Anticancer Drug Screen. Data for the sgs1 mgt1 strain (AID 161).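 Further: 0% = growth of cultures given vehicle only.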 The note with it: S. cerevisiae sgs1 mgt1 strain, hits give high values. The procedure, abridged:
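Yeast cells carrying a defined DNA-repair defect were exposed to test compounds. Growth inhibition was measured relative to vehicle-treated controls.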

A short description of assay [4]: NCI Yeast Anticancer Drug Screen. Data for the cln2 rad14 strain (AID 165).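 Further: 0% = growth equal to vehicle treated cultures.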 The note with it: S. cerevisiae cln2 rad14 strain, hits give high values. The procedure, abridged:
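Strain: cln2 rad14 yeast, altered in cell cycle control and DNA damage repair. Read-out: growth inhibition vs vehicle.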

Assay [5] can be described thus: NCI Yeast Anticancer Drug Screen. Data for the bub3 strain (AID 167). The note with it: S. cerevisiae bub3 mutant strain, hits give high values. The procedure, abridged: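 Yeast carrying a defined mutation is treated with each compound, and growth is compared with that of vehicle-exposed cells to give inhibition.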
Assay [6] in a line: NCI Yeast Anticancer Drug Screen. Data for the mlh1 rad18 strain (AID 175). The note with it: S. cerevisiae mlh1 rad18 strain growth inhibition, hits give high values. In short, it runs like this: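 A repair-deficient yeast strain is exposed to test compound, and growth is scored relative to vehicle-treated controls.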
Where [7] appears, read: at 5.0 µM (retest, dose inferred, filed as 0.5).
Setting [8] is: at 50.0 µM (retest, dose inferred, filed as 5.0).

Structures are written as SMILES. Compounds without any hit were thinned out: in the full panel of roughly 79,000, 15% have a hit. A number with no mark means an inactive call. The source made the active and inactive calls. No stated cut-off is given here; in the data, active means growth inhibition above about 70%; inactive means the rest.

For `Fc1ccc(NCCS)cc1`, the growth inhibition is -18% in assay [1] (setting [7]); 90% (active) in assay [1] (setting [8]); 85.2% (active) in assay [1] (at 50.0 µM); -27% in assay [2] (setting [7]); 95% (active) in assay [2] (setting [8]); 87.8% (active) in assay [2] (at 50.0 µM). Besides, the growth inhibition in assay [3] (setting [7]) was -18%; in assay [3] (setting [8]), 61%; in assay [3] (at 50.0 µM), 79.1% (active); in assay [4] (setting [7]) it was -4%; in assay [4] (setting [8]) it was 66%; in assay [4] (at 50.0 µM), 60.2%. The growth inhibition was 10% in assay [5] (setting [7]); 93% (active) in assay [5] (setting [8]); 86.9% (active) in assay [5] (at 50.0 µM); -31% in assay [6] (setting [7]); 90% (active) in assay [6] (setting [8]); 84.3% (active) in assay [6] (at 50.0 µM).
Consider `CCCCC(C=O)(C=C=C(C)C)CC` (configuration not stated), for which the growth inhibition in assay [1] (setting [7]) was -4%; in assay [1] (setting [8]) it was 28%; in assay [1] (at 50.0 µM), 51.4%; in assay [2] (setting [7]) it was -2%; in assay [2] (setting [8]), 0%; in assay [2] (at 50.0 µM), 52.1%. For the same compound, the growth inhibition in assay [3] (setting [7]) was 0%; in assay [3] (setting [8]), 35%; in assay [3] (at 50.0 µM), 61.3%; in assay [4] (setting [7]) it was -7%; in assay [4] (setting [8]), 26%; in assay [4] (at 50.0 µM) it was 36.4%. Further, the growth inhibition was -13% in assay [5] (setting [7]); 2% in assay [5] (setting [8]); 66.3% in assay [5] (at 50.0 µM); -32% in assay [6] (setting [7]); -4% in assay [6] (setting [8]); 16.9% in assay [6] (at 50.0 µM).
As for `CCC1CCCCN1C(=S)N/N=C(\C)c1ccccn1` (configuration not stated), the growth inhibition in assay [1] (setting [7]) is 29%; in assay [1] (setting [8]), 98% (active); in assay [1] (at 50.0 µM) it was 90.5% (active); in assay [2] (setting [7]), 19%; in assay [2] (setting [8]) it was 99% (active); in assay [2] (at 50.0 µM) it was 94.1% (active). Also, the growth inhibition in assay [3] (setting [7]) is 28%; in assay [3] (setting [8]), 99% (active); in assay [3] (at 50.0 µM), 89.8% (active); in assay [4] (setting [7]) it was 21%; in assay [4] (setting [8]), 99% (active); in assay [4] (at 50.0 µM), 91.7% (active). The growth inhibition in assay [5] (setting [7]) was 21%; in assay [5] (setting [8]), 99% (active); in assay [5] (at 50.0 µM) it was 90% (active); in assay [6] (setting [7]), 23%; in assay [6] (setting [8]), 98% (active); in assay [6] (at 50.0 µM) it was 90.5% (active).
`CC1(C)CCC[C@]2(C)[C@@H](C=O)C(C=O)=CC[C@@H]12`: the growth inhibition is 25% in assay [1] (setting [7]); 90% (active) in assay [1] (setting [8]); 91.3% (active) in assay [1] (at 50.0 µM); 23% in assay [2] (setting [7]); 96% (active) in assay [2] (setting [8]); 90.8% (active) in assay [2] (at 50.0 µM). In addition, the growth inhibition is 22% in assay [3] (setting [7]); 84% (active) in assay [3] (setting [8]); 88.4% (active) in assay [3] (at 50.0 µM); 23% in assay [4] (setting [7]); 81% (active) in assay [4] (setting [8]); 90.2% (active) in assay [4] (at 50.0 µM). The growth inhibition in assay [5] (setting [7]) is 19%; in assay [5] (setting [8]), 88% (active); in assay [5] (at 50.0 µM) it was 90.3% (active); in assay [6] (setting [7]), 21%; in assay [6] (setting [8]), 91% (active); in assay [6] (at 50.0 µM), 86.9% (active).
For the compound `N#C/C(=N\Nc1ccc(Cl)cc1)C(=O)C1CC1`, the growth inhibition in assay [1] (setting [7]) was 59%; in assay [1] (setting [8]), 62%; in assay [1] (at 50.0 µM), 86.4% (active); in assay [2] (setting [7]), 41%; in assay [2] (setting [8]), 46%; in assay [2] (at 50.0 µM), 77.5% (active). The growth inhibition was 58% in assay [3] (setting [7]); 70% (active) in assay [3] (setting [8]); 85.7% (active) in assay [3] (at 50.0 µM); 55% in assay [4] (setting [7]); 55% in assay [4] (setting [8]); 85.5% (active) in assay [4] (at 50.0 µM). Moreover, the growth inhibition was 51% in assay [5] (setting [7]); 78% (active) in assay [5] (setting [8]); 77.4% (active) in assay [5] (at 50.0 µM); 62% in assay [6] (setting [7]); 69% in assay [6] (setting [8]); 82% (active) in assay [6] (at 50.0 µM).
With `O=C(Nc1ccc(Cl)c(Cl)c1)OCc1ccco1`, the growth inhibition in assay [1] (setting [7]) is 51%; in assay [1] (setting [8]), 68%; in assay [1] (at 50.0 µM) it was 91.4% (active); in assay [2] (setting [7]) it was 38%; in assay [2] (setting [8]), 66%; in assay [2] (at 50.0 µM) it was 93% (active). Besides, the growth inhibition was 47% in assay [3] (setting [7]); 99% (active) in assay [3] (setting [8]); 92.9% (active) in assay [3] (at 50.0 µM); 35% in assay [4] (setting [7]); 90% (active) in assay [4] (setting [8]); 91.7% (active) in assay [4] (at 50.0 µM). For the same compound, the growth inhibition is 41% in assay [5] (setting [7]); 81% (active) in assay [5] (setting [8]); 93.1% (active) in assay [5] (at 50.0 µM); 48% in assay [6] (setting [7]); 76% (active) in assay [6] (setting [8]); 92% (active) in assay [6] (at 50.0 µM).
Take `C/C(=N\NC(=S)N1CC2CCC(CC2)C1)c1ccccn1`: the growth inhibition in assay [1] (setting [7]) is 33%; in assay [1] (setting [8]) it was 65%; in assay [1] (at 50.0 µM), 86.7% (active); in assay [2] (setting [7]), 13%; in assay [2] (setting [8]) it was 73% (active); in assay [2] (at 50.0 µM) it was 89.7% (active). For the same compound, the growth inhibition is 26% in assay [3] (setting [7]); 76% (active) in assay [3] (setting [8]); 88.8% (active) in assay [3] (at 50.0 µM); 23% in assay [4] (setting [7]); 81% (active) in assay [4] (setting [8]); 79.1% (active) in assay [4] (at 50.0 µM). Moreover, the growth inhibition in assay [5] (setting [7]) was 21%; in assay [5] (setting [8]), 80% (active); in assay [5] (at 50.0 µM) it was 88.7% (active); in assay [6] (setting [7]), 25%; in assay [6] (setting [8]) it was 68%; in assay [6] (at 50.0 µM), 92.3% (active).
Take `CCN(CC)CCNc1ccc([N+](=O)[O-])c2sc3ccccc3c(=O)c12`: the growth inhibition was 46% in assay [1] (setting [7]); 95% (active) in assay [1] (setting [8]); 86.2% (active) in assay [1] (at 50.0 µM); 13% in assay [2] (setting [7]); 85% (active) in assay [2] (setting [8]); 90.7% (active) in assay [2] (at 50.0 µM). Further, the growth inhibition in assay [3] (setting [7]) is 19%; in assay [3] (setting [8]), 84% (active); in assay [3] (at 50.0 µM) it was 41.2%; in assay [4] (setting [7]) it was 12%; in assay [4] (setting [8]), 60%; in assay [4] (at 50.0 µM), 20.5%. Moreover, the growth inhibition was 27% in assay [5] (setting [7]); 98% (active) in assay [5] (setting [8]); 17.7% in assay [5] (at 50.0 µM); 33% in assay [6] (setting [7]); 88% (active) in assay [6] (setting [8]); 90.3% (active) in assay [6] (at 50.0 µM).
In the case of `Cc1cc2nc(CC(=O)c3ccncc3)c(=O)[nH]c2cc1C`, the growth inhibition in assay [1] (setting [7]) was -28%; in assay [1] (setting [8]) it was 9%; in assay [1] (at 50.0 µM) it was 6.65%; in assay [2] (setting [7]), 8%; in assay [2] (setting [8]) it was -11%; in assay [2] (at 50.0 µM) it was 11.7%. Besides, the growth inhibition is 1% in assay [3] (setting [7]); 17% in assay [3] (setting [8]); 21.6% in assay [3] (at 50.0 µM); -9% in assay [4] (setting [7]); 33% in assay [4] (setting [8]); 30.1% in assay [4] (at 50.0 µM). Further, the growth inhibition in assay [5] (setting [7]) is -5%; in assay [5] (setting [8]), 24%; in assay [5] (at 50.0 µM), 7.45%; in assay [6] (setting [7]), -18%; in assay [6] (setting [8]), 21%; in assay [6] (at 50.0 µM) it was 73.1% (active).
